Source: PubChem BioAssay AID1347420 (Sanford-Burnham Center for Chemical Genomics, 2020)
In all, about 1,300 compounds went through this assay and about 980 (75%) were called active. Roughly 4% stayed inconclusive and do not appear here. Some of the results follow.

Biological target: Sulfhydryl oxidase 1 (Homo sapiens) (UniProt O00391)
Assay: inhibition of human sulfhydryl oxidase QSOX1 – biochemical, HyperBlu H2O2 luminescence, HTS, primary screen (AID 1347420); further: values above 100% were filed as inconclusive
Settings: recombinant QSOX1, HyperBlu H2O2 luminescence; at 12.5 µM; stronger effect = higher value; active = any value above zero

Chain of Sulfhydryl oxidase 1 (Homo sapiens) (O00391 whole entry, looked up): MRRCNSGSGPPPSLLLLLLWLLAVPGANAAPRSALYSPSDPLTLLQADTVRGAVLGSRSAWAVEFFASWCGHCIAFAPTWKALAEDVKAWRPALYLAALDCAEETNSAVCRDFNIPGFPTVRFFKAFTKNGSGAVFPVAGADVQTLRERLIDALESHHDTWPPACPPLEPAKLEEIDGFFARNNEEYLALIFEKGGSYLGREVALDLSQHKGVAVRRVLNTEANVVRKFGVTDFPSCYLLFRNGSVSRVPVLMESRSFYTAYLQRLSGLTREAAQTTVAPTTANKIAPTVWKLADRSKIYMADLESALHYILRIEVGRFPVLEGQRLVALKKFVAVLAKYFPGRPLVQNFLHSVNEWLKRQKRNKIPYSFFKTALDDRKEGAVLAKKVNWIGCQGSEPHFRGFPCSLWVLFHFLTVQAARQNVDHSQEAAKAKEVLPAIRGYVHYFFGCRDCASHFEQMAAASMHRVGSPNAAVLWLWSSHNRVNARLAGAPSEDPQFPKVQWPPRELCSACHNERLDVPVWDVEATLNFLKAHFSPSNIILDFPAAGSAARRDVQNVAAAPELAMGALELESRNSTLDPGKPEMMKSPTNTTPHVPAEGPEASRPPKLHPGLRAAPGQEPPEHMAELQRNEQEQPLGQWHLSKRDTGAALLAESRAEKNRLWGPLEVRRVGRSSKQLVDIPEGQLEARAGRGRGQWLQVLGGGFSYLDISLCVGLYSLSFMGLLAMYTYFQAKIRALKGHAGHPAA

SMILES | inhibition
C[C@H]1O[C@@H](n2cc(F)c(=O)[nH]c2=O)[C@H](O)[C@@H]1O | 20% (active)
Clc1cccc(Cl)c1NC1=NCCN1 | 7.2% (active)
CCCCC1C(=O)N(c2ccccc2)N(c2ccccc2)C1=O | 11.8% (active)
CCCN(CCC)C(=O)C(CCC(=O)O)NC(=O)c1ccccc1 (stereo not given) | 12% (active)
CCOC(=O)[C@H](CCc1ccccc1)N[C@@H](C)C(=O)N1[C@H](C(=O)O)C[C@H]2CCCC[C@@H]21 | 12.1% (active)
Brc1c(Br)c(Br)c2n[nH]nc2c1Br | 29.4% (active)
NCCS(=O)O | 4.2% (active)
O=C1NC(c2cccc([N+](=O)[O-])c2)=CCN1c1ccccc1O | 24.8% (active)
CCCn1c(=O)c(C)cn2nc(N)nc12 | 12.2% (active)
CC(=O)OCC1=C(C(=O)O)N2C(=O)[C@@H](NC(=O)Cc3cccs3)[C@H]2SC1 | 11.8% (active)
CN1CCC[C@H]1c1cccnc1 | 2.5% (active)
c1ccc(C(NCCNC(c2ccccc2)c2ccccc2)c2ccccc2)cc1 | 7.6% (active)
N[C@@H](Cn1ccc(=O)c(O)c1)C(=O)O | 10.1% (active)
CCCCNc1cc(C(=O)O)cc(S(N)(=O)=O)c1Oc1ccccc1 | -9.6% (inactive)
CNCCC(Oc1ccccc1OC)c1ccccc1 (stereo not given) | 2.8% (active)
C=C1N=C(N=NC2=C(S(=O)(=O)[O-])[C+]=C(S(=O)(=O)[O-])[C+]=C2)[C+](COP(=O)([O-])O)C(C=O)=C1O | 6.1% (active)
CCC1C(=O)OCC1Cc1cncn1C (stereo not given) | -0.2% (inactive)
COC(=O)[C@H]1[C@H]2C[C@@H]3c4[nH]c5cc(OC)ccc5c4CCN3C[C@H]2C[C@@H](OC(=O)c2cc(OC)c(OC)c(OC)c2)[C@@H]1OC | 33% (active)
CNCCC(Oc1ccccc1C)c1ccccc1 (stereo not given) | 0.9% (active)
C=CCNc1ncnc2ccc(Br)cc12 | 12.6% (active)
O=C1N=C(O)C(c2ccccc2)(c2ccccc2)N1 | -13.4% (inactive)
Oc1ccc(O)cc1 | 14.7% (active)
CN(C)CCCN1c2ccccc2Sc2ccc(C(F)(F)F)cc21 | 83.7% (active)
CC(=O)O[C@H]1CC2(C)[C@@H](C[C@@H](O)[C@H]3[C@@]4(C)CC[C@@H](O)[C@@H](C)[C@@H]4CC[C@@]32C)/C1=C(/CCC=C(C)C)C(=O)O (stereo not given in full) | 15.9% (active)
CC1=C(CC(=O)O)c2cc(F)ccc2/C1=C\c1ccc(S(C)(=O)=O)cc1 | 13.7% (active)

SMILES | inhibition
CC(=O)N[C@@H](Cc1c[nH]c2ccccc12)C(=O)OCc1cc(C(F)(F)F)cc(C(F)(F)F)c1 | 4.9% (active)
CCc1cccc(N(C)C(N)=Nc2cccc3ccccc23)c1 | -10.9% (inactive)
CC(C)C[C@H]1C(=O)N2CCC[C@H]2[C@]2(O)O[C@](NC(=O)[C@@H]3C=C4c5cccc6[nH]c(Br)c(c56)C[C@H]4N(C)C3)(C(C)C)C(=O)N12 | 33.5% (active)
O=C(CCCN1CCC(O)(c2ccc(Cl)cc2)CC1)c1ccc(F)cc1 | 4.3% (active)
COC(=O)C1=C(C)NC(C)=C(C(=O)OCCN(C)Cc2ccccc2)C1c1cccc([N+](=O)[O-])c1 (stereo not given) | 6.8% (active)
O=C(O)CCCCCCCC(=O)O | 11.4% (active)
N[C@@H](CC(=O)O)C(=O)O | 20.6% (active)
CCOC(=O)C1=C[C@]2(CC)CCCN3CCc4c(n1c1ccccc41)[C@@H]32 | 8.5% (active)
N[C@H](C(=O)O)[C@H](O)C(=O)O | -0.9% (inactive)
N#C/C(=C\c1ccc(O)c(O)c1)C(=O)c1ccc(O)c(O)c1 | 81.2% (active)
COc1cc2nc(N3CCCN(C)CC3)nc(NC3CCN(Cc4ccccc4)CC3)c2cc1OC | 5.4% (active)
O=C(Nc1nc2ccccc2n1CCN1CCOCC1)c1cccc([N+](=O)[O-])c1 | -17.8% (inactive)
CC(C(=O)O)c1cccc(C(=O)c2ccccc2)c1 (stereo not given) | 8.2% (active)
CN1CCc2ccccc2Cc2[nH]c3ccccc3c2CC1 | 51.2% (active)
COc1cc(CNC(=O)CCCCCCC(C)C)ccc1O | 15.1% (active)
CCN1CCCC1CNC(=O)c1cc(S(=O)(=O)CC)c(N)cc1OC (stereo not given) | 3.7% (active)
CC1(C)NC(=O)N(c2ccc([N+](=O)[O-])c(C(F)(F)F)c2)C1=O | -8.3% (inactive)
CN(CC[C@@H](Oc1ccc(C(F)(F)F)cc1)c1ccccc1)CC(=O)O | 21.6% (active)
O=C(O)Cc1ccc(O)c(O)c1 | 52.8% (active)
CN1CCN(C2=Nc3cc(Cl)ccc3Nc3ccccc32)CC1 | 78.4% (active)
CC1C(=O)N(C)C(=O)c2nc[nH]c21 (stereo not given) | 2.6% (active)
COC(=O)[C@H](NC(=O)c1cc(-c2ccccc2)nc2ccccc12)c1ccccc1 | 4.2% (active)
S=C([S-])OC1CC2C[C+]1C1CCCC21 (stereo not given) | 1.4% (active)
COc1ccccc1CNCCCCCCNCCCCCCCCNCCCCCCCNc1ccccc1OC | 0.8% (active)
NC1CONC1=O (stereo not given) | 2.4% (active)

SMILES | inhibition
Brc1c(Br)c(Br)c2[nH]cnc2c1Br | 18.9% (active)
OC(CCN1CCCCC1)(c1ccccc1)C1CCCCC1 (stereo not given) | -1.3% (inactive)
CN1CCN(C2Cc3ccccc3Sc3ccc(Cl)cc32)CC1 (stereo not given) | 1.9% (active)
CN(C)CC[C@@H](c1ccc(Br)cc1)c1ccccn1 | -5.9% (inactive)
O=C1/C(=C/c2ccsc2)CC/C1=C\c1cccs1 | 17.5% (active)
COc1ccc(NC(=O)/C=C/c2ccc(Cl)cc2)cc1 | 18% (active)
N=C(N)c1ccc(N)cc1 | -0.4% (inactive)
Cc1nc2sccn2c(=O)c1CCN1CCC(=C(c2ccc(F)cc2)c2ccc(F)cc2)CC1 | 7.1% (active)
OC[C@H]1O[C@H](n2cnc3c(N[C@H]4CCC[C@@H]4O)ncnc32)[C@H](O)[C@@H]1O | 5.7% (active)
Nc1ncnc2n[nH]c(Nc3ccc(F)cc3)c12 | 81.8% (active)
C[C@H](Cc1ccccc1)Nc1ncnc2c1ncn2[C@@H]1O[C@H](CO)[C@H](O)C1O (stereo not given in full) | -5.3% (inactive)
COc1ccc2c(c1)c(CC(=O)O)c(C)n2C(=O)c1ccccc1 | 9% (active)
COc1ccc(Cl)cc1C(=O)NCCc1ccc(S(=O)(=O)NC(=O)NC2CCCCC2)cc1 | 7.7% (active)
O=C(O)CN(CCOCCOCCN(CC(=O)O)CC(=O)O)CC(=O)O | 13.4% (active)
OCc1ccc(-c2nn(Cc3ccccc3)c3ccccc23)o1 | 0.6% (active)
C#CCCN | 25.9% (active)
C(=C\c1ccccc1)/CN1CCN(C(c2ccccc2)c2ccccc2)CC1 | -9.7% (inactive)
CN1C2CCC1CC(OC(c1ccccc1)c1ccccc1)C2 (stereo not given) | 7.5% (active)
CN(C)c1cc2c(Nc3ccc4c(cnn4Cc4ccccc4)c3)ncnc2cn1 | 15.4% (active)
O=C1CC2(CCCC2)CC(=O)N1CCCCN1CCN(c2ncccn2)CC1 | -6.6% (inactive)
CCCn1c(=O)c2c(ncn2C)n(CCC)c1=O | 11.9% (active)
NCCS | 28.5% (active)
CCCN(CCc1ccccc1)C1CCc2c(O)cccc2C1 (stereo not given) | 14% (active)
CC(C)(C)NCC(O)COc1cccc2[nH]c(=O)[nH]c12 (stereo not given) | 14% (active)
COc1ccc(CCN(C)CCc2ccc(OC)c(OC)c2)cc1OC | 8% (active)

SMILES | inhibition
CC(C)NCC(O)COc1ccc(CCOCC2CC2)cc1 (stereo not given) | 11.4% (active)
CC(N=C(NC#N)Nc1ccncc1)C(C)(C)C (stereo not given) | -10.9% (inactive)
CCn1cc(C(=O)O)c(=O)c2cc(F)c(N3CCNC(C)C3)c(F)c21 (stereo not given) | 12.8% (active)
COCCOC(=O)C1=C(C)NC(C)=C(C(=O)OC/C=C/c2ccccc2)C1c1cccc([N+](=O)[O-])c1 (stereo not given) | 32.1% (active)
CC(/C=C/c1cccc(Oc2ccc(F)cc2)c1)N(O)C(N)=O (stereo not given) | 17.2% (active)
CCCN1C[C@H](CSC)C[C@@H]2c3cccc4[nH]cc(c34)C[C@H]21 | 31% (active)
COc1ccccc1OCC(O)CN1CCN(CC(=O)Nc2c(C)cccc2C)CC1 (stereo not given) | 2.7% (active)
Cc1ccc2nc(CN(CCN(Cc3nc4ccc(C)cc4[nH]3)Cc3nc4ccc(C)cc4[nH]3)Cc3nc4ccc(C)cc4[nH]3)[nH]c2c1 | -0.7% (inactive)
CC(C)OC(=O)C(C)(C)Oc1ccc(C(=O)c2ccc(Cl)cc2)cc1 | 1.9% (active)
N[C@@H](Cc1ccc(O)c(I)c1)C(=O)O | 14.8% (active)
O=C1NCC2(CCN(CCc3ccccc3)CC2)O1 | 10.5% (active)
NC(N)=NCCC[C@H](N)C(=O)O | -5.3% (inactive)
CCOC(=O)C12CC1/C(=N/O)c1ccccc1O2 (stereo not given) | 11.7% (active)
CN(C)CCC=C1c2ccccc2C=Cc2ccccc21 | -6.8% (inactive)
c1ccc2c(c1)CCCC2C1=NCCN1 (stereo not given) | 7.7% (active)
NCCCCNCCCN | -8.3% (inactive)
Cn1cnc2c(NCc3ccccc3)nc(NCCO)nc21 | 12.8% (active)
CCc1c(C(=O)NCCc2ccc(N3CCCCC3)cc2)[nH]c2ccc(Cl)cc12 | 13.2% (active)
CC1=NS(=O)(=O)c2cc(Cl)ccc2N1 | 34.8% (active)
CCCn1c(=O)c2[nH]c(-c3ccc(S(=O)(=O)O)cc3)nc2n(CCC)c1=O | 20.3% (active)
C#C[C@]1(O)CC[C@H]2[C@@H]3CCC4=Cc5oncc5CC4(C)[C@H]3CCC21C (stereo not given in full) | 22.1% (active)
Nc1ccc2c3c(cccc13)C(=O)NC2=O | 13.7% (active)
CN=c1nc(-c2ccccc2)n(-c2ccccc2)s1 | 25.4% (active)
O=C(O)C1CCCNC1 (stereo not given) | 13.4% (active)
CCCOc1ccccc1-c1nc2n[nH]nc2c(=O)[nH]1 | 15.8% (active)
